Source: PubChem BioAssay (The Scripps Research Institute Molecular Screening Center)
A selection: hits, their analogues and other compounds. The true share with any hit is near 2.5%.
LEDGF integ inh: blockers of LEDGF/p75-dependent integrase strand transfer – biochemical, TR-FRET, high throughput, primary screen; HIV-1 integrase (with human LEDGF/p75); TR-FRET IN-LEDGF/p75 DNA integration, Eu/Cy5; inhibition, % at 3.7 µM; 370,000 tested, 0.64% active; AID 743269, 2014;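 active = inhibition above the screen-wide mean plus 3 SD, cut at about 13% in these data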;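 note: signal is the Cy5 over europium emission ratio at 671 and 618 nm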
MBD2 DNA inh: inhibitors of MBD2 binding to methylated DNA, primary screen, biochemical, TR-FRET, DNA-binding domain, human. Methyl-CpG-binding domain protein 2 (Homo sapiens), Q9UBB5. MBD2 binding to methylated oligonucleotide. inhibition, % at 4.4 µM. 370,000 tested, 0.31% active; in the data active = inhibition above about 13%
UHRF1 MBD2 ctr: UHRF1 methylated DNA binding inhibitors, primary screen, counter-screen for MBD2 inhibitor project, biochemical, TR-FRET, human UHRF1, single concentration; inhibition, % at 4.4 µM; E3 ubiquitin-protein ligase UHRF1 (Homo sapiens), Q96T88; UHRF1 binding to methylated oligo; 370,000 tested, 0.75% active; in the data active = inhibition above about 21%;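 note: UHRF1 SRA domain binding a hemimethylated CpG hairpin DNA probe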
PRMT1 FP inh: PRMT1 methyltransferase inhibitors, primary screen, biochemical, fluorescence polarization. Protein arginine N-methyltransferase 1 (Homo sapiens), Q99873. recombinant PRMT1, activity-based probe fluorescence polarization. inhibition, % at 2.79 µM. 370,000 tested, 1.3% active;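 active = inhibition above about 21% made by adding two undisclosed values, limit read from the data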
Target sequence (Q99873 whole entry, looked up): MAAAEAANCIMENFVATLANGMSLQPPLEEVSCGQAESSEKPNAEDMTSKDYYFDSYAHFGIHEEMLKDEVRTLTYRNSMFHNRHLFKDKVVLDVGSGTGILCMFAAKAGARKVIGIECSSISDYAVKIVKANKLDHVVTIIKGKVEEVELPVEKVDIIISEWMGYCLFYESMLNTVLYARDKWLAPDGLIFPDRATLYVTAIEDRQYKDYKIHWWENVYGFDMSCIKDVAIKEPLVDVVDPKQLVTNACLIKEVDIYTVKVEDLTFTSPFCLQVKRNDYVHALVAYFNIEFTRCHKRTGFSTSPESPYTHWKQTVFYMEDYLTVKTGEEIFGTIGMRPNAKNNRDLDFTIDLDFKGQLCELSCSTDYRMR
UHRF1 DNA bind: UHRF1 methylated DNA binding inhibitors, counter-screen for MBD2 inhibitor project, biochemical, TR-FRET, human UHRF1; shares compounds with MBD2 DNA inh; UHRF1 binding to methylated oligonucleotide; inhibition, % at 4.4 µM; 1,000 tested, 25% active; in the data active = inhibition above about 21%;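 note: UHRF1 SRA domain binding a labeled hemimethylated CpG hairpin DNA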
MBD2 DBD conf: inhibitors of MBD2 binding to methylated DNA, confirmation, biochemical, TR-FRET, DNA-binding domain, human | shares compounds with MBD2 DNA inh | TR-FRET MBD2-DBD binding to methylated oligonucleotide | inhibition, % at 4.4 µM | 1,000 tested, 26% active
IN multimer act: HIV-1 IN multimer formation enhancers, counter-screen for LEDGF/p75 integration inhibitor project, biochemical, TR-FRET | shares compounds with LEDGF integ inh | TR-FRET HIV-1 integrase multimerization | activation, % at 7.7 µM | 2,000 tested, 17% active; in the data active = activation above about 8.9%
TRFRET interf: TR-FRET optical interference artefacts, confirmation, artefact control for LEDGF/p75-dependent integration inhibitor project, biochemical, HIV-1 IN multimerization; shares compounds with LEDGF integ inh; TR-FRET optical interference counterscreen; inhibition, % at 7.7 µM; 2,000 tested, under 10 active; AID 1053135, 2014;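 active = inhibition above the mean over all tested compounds plus 3 SD, which no compound reached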
IN-LEDGF confirm: inhibitors of HIV-1 IN-LEDGF/p75 DNA integration, confirmation, biochemical, TR-FRET | shares compounds with LEDGF integ inh | TR-FRET LEDGF/p75-dependent HIV-1 integration | inhibition, % at 3.7 µM | 2,000 tested, 36% active
A number is an active result; i = inactive; nt = not tested or not shown. Cut-off read from the data, not from the text of the source, unless noted: active = inhibition above about 14%; inactive = the rest.

SMILES | LEDGF integ inh | MBD2 DNA inh | UHRF1 MBD2 ctr | PRMT1 FP inh | IN multimer act | TRFRET interf | IN-LEDGF confirm | others
CCC(C)NC(=O)c1c(N)n(CC2CCCO2)c2nc3ccccc3nc12 (stereo not drawn) | 19 | i | i | i | i | i | i
O=C(CF)N(O)c1ccc(C=Cc2ccccc2)cc1 | 24 | i | i | i | i | i | i
Cc1cc(/C=C2\C(=O)NC(=O)N(c3ccc(F)cc3)C2=O)c(C)n1-c1cccc(C(=O)O)c1 | i | i | i | i | nt | nt | nt
CCCCn1c(=O)c(C=Nc2ccc(Cl)cc2)c(O)n(Cc2ccco2)c1=O | i | i | i | i | nt | nt | nt
CO[C@@H]1C=CC23c4cc5c(cc4CO[C@]2(O)CN(C)[C@H]3C1)OCO5 (stereo partly drawn) | i | i | i | i | nt | nt | nt
Cc1ccc(N2C(=O)NC(=O)/C(=C/c3cnn(-c4ccc(C)cc4)c3)C2=O)cc1 | i | i | i | i | nt | nt | nt
CN1C(=O)C(C)(C2=CCCCC2)C(=O)NC1=S (stereo not drawn) | i | i | i | i | nt | nt | nt
C=CCN1C(=O)NC(=O)/C(=C/c2cccn2C)C1=O | i | i | i | i | nt | nt | nt
CCC(C)NC(=O)c1c(N)n(CCCOC)c2nc3ccccc3nc12 (stereo not drawn) | 39 | i | i | i | i | i | 14
Cc1ccc(/C=C2/C(=O)NC(=O)N(C)C2=O)cc1 | i | i | i | i | nt | nt | nt
N/C(=N\N=C/c1ccc(-c2ccc(O)c(C(=O)O)c2)o1)N[N+](=O)[O-] | 30 | 48 | 82 | 33 | 35 | i | 25 | UHRF1 DNA bind=55;MBD2 DBD conf=18
COC(=O)C1=C(c2ccc(OCc3ccccc3)cc2)C[C@@H]2CC[C@H]1N2C(=O)NCc1ccccc1C(F)(F)F | i | i | i | i | nt | nt | nt
CCC/C=N/O | i | i | i | i | nt | nt | nt
C=CCN1C(=O)NC(=O)/C(=C/c2ccoc2)C1=O | 14 | i | 28 | i | i | i | 42
CC(C)(C)C(=O)OCC12CCC(O1)C1(C)C(=O)OCC21 (stereo not drawn) | i | i | i | i | nt | nt | nt
O=C(c1ccc(Cl)cc1)C1CCCN(Cc2ccc3ncccc3c2)C1 (stereo not drawn) | i | 15.1 | 24.6 | i | nt | nt | nt | UHRF1 DNA bind=i;MBD2 DBD conf=i
CN(C)[C@@H]1C(=O)C(C(N)=O)=C(O)[C@@]2(O)C(=O)C3=C(O)c4c(O)cccc4[C@@](C)(O)C3[C@H](O)C12 (stereo partly drawn) | 42 | 19 | 62 | 36 | 15 | i | 25 | UHRF1 DNA bind=i;MBD2 DBD conf=i
C=CCn1c(O)c(C=Nc2ccc(N(CC)CC)cc2)c(=O)[nH]c1=O | 30 | i | i | 22 | i | i | i
Cc1ccccc1-n1c(O)c(C=Nc2ccc(N(C)C)cc2)c(=O)[nH]c1=O | 19 | i | i | 21 | i | i | i
Cc1ccc(N2C(=O)NC(=O)/C(=C/c3ccoc3)C2=O)cc1 | 30 | 33 | 63 | i | 9.2 | i | 57 | UHRF1 DNA bind=86;MBD2 DBD conf=54
O=C(Cc1c(-c2ccccc2)nc2ccc(Br)cn12)N1CCCC1 | i | i | i | i | nt | nt | nt
COc1ccc(-c2ccc3c(c2)CN(c2cccc(Cl)c2)Cc2cnnn2-3)cc1 | 73 | i | 25 | i | i | i | 14
COc1ccccc1-n1c(-c2ccc(C)cc2)nc2ccccc2c1=O | i | i | i | i | nt | nt | nt
CC(C)(C)OC(=O)c1c(N)n(Cc2ccco2)c2nc3ccccc3nc12 | 35 | i | i | 21 | i | i | i
[N-]=[N+]=CC(=O)OC[C@H](N)C(=O)O | i | i | i | i | nt | nt | nt
SMILES | LEDGF integ inh | MBD2 DNA inh | UHRF1 MBD2 ctr | PRMT1 FP inh | IN multimer act | TRFRET interf | IN-LEDGF confirm | others
Cc1cc(/C=C2\C(=O)NC(=O)N(c3ccccc3F)C2=O)c(C)n1-c1cc(C(=O)O)cc(C(=O)O)c1 | 40 | i | 52 | i | 14 | i | 39
C#C[C@]1(O)CC[C@H]2[C@@H]3CCC4=CC(=O)CC[C@]4(C)[C@H]3CC[C@@]21C | i | i | i | i | nt | nt | nt
COC(=O)C1=C(c2ccc(Cl)c(C(F)(F)F)c2)C[C@@H]2CC[C@H]1N2C(=O)NCC1CC1 | i | i | i | i | nt | nt | nt
CCOC(=O)[C@]12Cc3ccccc3[C@H]1N(CCC(=O)OC)C(=O)c1cc(OC)ccc12 | i | i | i | i | nt | nt | nt
O=C1c2ccccc2-c2cc3ccccc3cc21 | i | i | i | i | nt | nt | nt
C[n+]1c(-c2ccccc2)c2cc(N)ccc2c2ccc(N)cc21 | 41 | 55 | 62 | 66 | i | i | 64 | UHRF1 DNA bind=77;MBD2 DBD conf=86
COc1ccccc1N | i | i | i | i | nt | nt | nt
COc1ccc(-n2c(O)c(/C=C3\C=Nc4ccc(Br)cc43)c(=O)[nH]c2=O)c(OC)c1 | i | 28.4 | i | i | nt | nt | nt | UHRF1 DNA bind=i;MBD2 DBD conf=i
NCC(O)c1cc(O)c(O)cc1F (stereo not drawn) | 49 | 14 | 27 | i | 12 | i | i | UHRF1 DNA bind=i;MBD2 DBD conf=i
CCc1nc2ccccc2c(=O)n1-c1ccccc1OC | 25 | i | i | i | i | i | i
CSc1nc(N)c(N=Nc2ccc([As](=O)(O)O)cc2)c(=O)[nH]1 | i | i | i | i | nt | nt | nt
CCCCSP1(=S)NCCCO1 (stereo not drawn) | i | 38.4 | i | i | nt | nt | nt | UHRF1 DNA bind=i;MBD2 DBD conf=i
O=C(c1ccco1)C12CN3CN(CN(C3)C1)C2 | i | i | i | i | nt | nt | nt
COc1ccc(-n2c(O)c(C(C)=NCc3ccco3)c(=O)[nH]c2=O)cc1 | i | i | i | i | nt | nt | nt
N=C(N)c1c(O)n(C2CCCCC2)c(=O)n(C2CCCCC2)c1=O | i | i | i | i | nt | nt | nt
CCN(CC)P(=O)(c1n(CC)cc[n+]1CC)N(CC)CC | i | i | i | i | nt | nt | nt
